High-throughput results as filed in PubChem.
Compounds with a hit are over-represented: about 1.8% of the library has one in this group of screens.
PAD4 inh = PAD4 (human) enzyme inhibition | Q9UM07 | recombinant PAD4, RCA probe fluorescence polarization | inhibition, % at 6.36 µM | 330,000 tested, 0.41% active;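 active = percent inhibition above a cutoff equal to the mean of all tested compounds plus 3 SD, cut at about 15% in these data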
LYPLA2 counter = LYPLA2 (human) inhibition in PME1 counter-screen | recombinant LYPLA2, FP-Rh probe fluorescence polarization | inhibition, % at 5.9 µM | 320,000 tested, 0.38% active | AID 2177;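 active = inhibition above the screen-wide mean plus 3 SD, limit set per campaign, cut at about 26% in these data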
Target sequence (O95372 whole entry, looked up): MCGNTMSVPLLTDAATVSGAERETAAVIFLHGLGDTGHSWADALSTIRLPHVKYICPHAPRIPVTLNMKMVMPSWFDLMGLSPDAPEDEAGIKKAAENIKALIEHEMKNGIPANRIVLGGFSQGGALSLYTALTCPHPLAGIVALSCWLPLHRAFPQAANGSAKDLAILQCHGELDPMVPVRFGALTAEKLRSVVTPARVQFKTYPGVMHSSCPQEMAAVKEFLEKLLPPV
LYPLA1 inh = LYPLA1 (human) inhibition in PME1 counter-screen; AID 2174; recombinant LYPLA1, FP-Rh probe fluorescence polarization; 320,000 tested, 0.16% active; O75608; inhibition, % at 5.9 µM;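 active = inhibition above the mean of all tested compounds plus 3 SD, set per campaign, cut at about 14% in these data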;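 also: inhibitors block serine hydrolase probe labeling of LYPLA1 so polarization falls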
PME-1 primary = PME-1 (human) inhibition; Q9Y570; recombinant PME-1, FP-Rh probe fluorescence polarization; inhibition, % at 5.9 µM; 320,000 tested, 0.53% active; AID 2130;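 active = inhibition above the campaign mean of all compounds plus 3 SD, cut at about 26% in these data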;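 also: competitive labeling of PME-1 active site by serine hydrolase directed probe; inhibitors block probe labeling so polarization falls and inhibition rises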
Target sequence (Q9Y570 whole entry, looked up): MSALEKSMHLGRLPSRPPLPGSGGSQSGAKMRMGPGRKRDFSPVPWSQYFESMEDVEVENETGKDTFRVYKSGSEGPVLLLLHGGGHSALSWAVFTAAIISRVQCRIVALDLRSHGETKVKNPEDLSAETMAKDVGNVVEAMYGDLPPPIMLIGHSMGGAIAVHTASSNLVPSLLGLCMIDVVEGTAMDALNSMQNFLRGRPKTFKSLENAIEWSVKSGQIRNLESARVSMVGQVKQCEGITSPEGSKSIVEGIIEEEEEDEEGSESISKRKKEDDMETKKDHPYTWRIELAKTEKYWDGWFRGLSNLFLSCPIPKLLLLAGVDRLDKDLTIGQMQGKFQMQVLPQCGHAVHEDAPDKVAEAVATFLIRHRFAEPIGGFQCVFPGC
GSTO1 inh = GSTO1 inhibition, counter-screen for RBBP9 inhibitors. AID 1974. P78417. 300,000 tested, 1.1% active. recombinant GSTO1, activity-based probe fluorescence polarization. inhibition, % at 5.96 µM;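 active = inhibition above the campaign mean inhibition plus 3 SD, cut at about 35% in these data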
Fam108B inh = blocks mouse Fam108B hydrolase in RBBP9 counter-screen. recombinant Fam108B, FP-Rh probe fluorescence polarization. inhibition, % at 9.51 µM. 300,000 tested, 0.33% active. AID 1947;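 active = inhibition above the screen mean inhibition plus 3 SD, computed separately per campaign, cut at about 18% in these data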;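 also: inhibitors lower polarization as less probe binds the enzyme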
LYPLA2 conf = counter-screen for PME1 inhibitors: confirmation of human LYPLA2 inhibitors; shares compounds with LYPLA2 counter; recombinant LYPLA2, FP-Rh probe fluorescence polarization; inhibition, % at 5.9 µM; 1,100 tested, 72% active; AID 2232;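 active = mean inhibition across replicates above the hit cutoff set in the primary screen, cut at about 26% in these data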;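 also: blocked labeling of the enzyme by serine hydrolase FP-Rh probe lowers polarization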
LYPLA2 ABPP = blocks human acyl-protein thioesterase 2 in gel ABPP; shares compounds with LYPLA2 counter; rhLYPLA2 in mouse brain proteome, gel ABPP FP-Rh; inhibition, % at 20 µM; 150 tested, 30% active;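 active = inhibition of LYPLA2 enzyme probe labeling above about 50%, limit read from the data; inactive = inhibition below that limit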;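 also: loss of FP-Rh probe labeling of the LYPLA2 gel band measured as band density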
Hits are given with their value; i = inactive; nt = not tested or not shown.

SMILES	PAD4 inh	LYPLA2 counter	LYPLA1 inh	PME-1 primary	GSTO1 inh	Fam108B inh	LYPLA2 conf	others
CC(C)(C)c1cc[n+](-c2[nH]c(=O)sc2/C=N/N=C(\[O-])c2cccnc2)cc1	i	i	i	i	i	i	nt
Cc1ccccc1NC(=O)c1nn(C)c2c1CS(=O)(=O)c1ccccc1-2	i	40	i	i	i	i	46
Cc1ccc(OCCOC(=O)c2cc(S(=O)(=O)N3CCCCC3)ccc2N2CCOCC2)cc1	i	28.9	i	i	nt	nt	31.1
O=C(COC(=O)c1ccc(N2CCCC2=O)cc1)Nc1ccccc1	i	i	i	i	nt	nt	nt
CC(CNC(=O)CCC(=O)N1CCOc2ccccc21)c1ccccc1 (stereo not drawn)	i	i	i	i	i	i	nt
Oc1cccc(/C=N/N=C/c2cccc(O)c2O)c1O	i	i	i	i	i	i	nt
Cc1cc(/C=C2\SC(=O)N(CC(=O)Nc3ccccc3F)C2=O)c(C)n1C	i	42	i	i	i	i	26
Cc1ccc(NC(=O)CN2C(=O)S/C(=C\c3cc(C)n(-c4cccc(C(=O)O)c4)c3C)C2=O)cc1	i	48	i	i	i	i	43
Cc1cccc(N(C(=O)c2snc(C(N)=O)c2N)C(C(=O)NCc2ccccc2)c2ccncc2)c1 (stereo not drawn)	i	i	i	i	i	i	nt
O=C1CSC(=Nc2ccc(Cl)cc2)N1Cc1ccco1	i	26	i	i	i	i	28
O=[N+]([O-])c1cc([N+](=O)[O-])c(Oc2ccc(Cl)c3cccnc23)cc1NN1CCCCC1	i	i	i	i	i	i	nt
Cc1cc(C)cc(C(=O)NC(=S)Nc2ccc(Cc3ccncc3)cc2)c1	i	34	i	i	i	i	41
CN(CC(=O)Nc1ccc(Cl)cc1)C(=O)Cc1c(F)cccc1Cl	i	i	i	i	i	i	nt
CC(=O)c1ccc(N2CCN(C(=O)CCCn3c(=O)[nH]c4ccsc4c3=O)CC2)cc1	i	51.3	i	i	i	i	56.4	LYPLA2 ABPP=i
Cc1ccc(-n2ccn(CC(=O)NCCc3ccccc3)c(=O)c2=O)cc1C	i	i	i	i	i	i	nt
Cc1ccc(NC(=O)C(=O)Nc2ccc(C)cn2)nc1	i	i	i	i	i	i	nt
Cc1c(C)n2c(SCC(=O)NCc3ccc4c(c3)OCO4)nnc2[nH]c1=O	i	i	i	i	i	i	nt
COc1cccc(N2CCN(C(=O)c3ccc(CSc4nc5ccncc5[nH]4)cc3)CC2)c1	i	31	i	i	i	i	i
COc1ccc(N2CCN(C(=O)c3ccc4c(c3)CCN4S(=O)(=O)c3ccccc3)CC2)cc1	i	35	i	i	i	i	41
COc1ccc(N2CCN(C(=O)c3ccc(CSc4ccccc4)cc3)CC2)cc1	i	30	i	i	i	i	42
O=C(NCc1ccc(F)cc1)c1cccc(S(=O)(=O)N2CCOCC2)c1	i	i	i	i	nt	nt	nt
Cc1nnc2ccc(N3CCN(C(=O)c4ccccc4)CC3)nn12	i	i	i	i	i	i	nt
Cc1ccc(C(=O)Nc2cccc(C(=O)NC3CCCCC3)c2)cc1	i	30	i	i	i	i	31
COc1cc(C(=O)N2CCN(C(=O)c3cc(-c4ccc(Br)cc4)n[nH]3)CC2)cc(OC)c1OC	i	27.9	i	i	i	i	32.0
COC(=O)c1c(NC(=O)COC(=O)c2ccc(Cl)nc2)sc(C)c1C	i	i	i	i	i	i	nt
SMILES	PAD4 inh	LYPLA2 counter	LYPLA1 inh	PME-1 primary	GSTO1 inh	Fam108B inh	LYPLA2 conf	others
CCN=C1SC(C(=O)Nc2cccc(Br)c2)CC(=O)N1CC (stereo not drawn)	i	26	i	i	i	i	26
Cc1c(Cc2ccccc2)c(=O)oc2cc(OCc3ccc(C(=O)O)cc3)ccc12	i	28	i	i	i	i	52	LYPLA2 ABPP=i
O=[N+]([O-])c1cc(Cl)c2cccnc2c1O	i	i	i	i	i	i	nt
Cc1cccc(Sc2ccc([N+](=O)[O-])cn2)c1	i	29	i	i	i	i	28
CCCC(=O)Nc1ccc(C(=O)COC(=O)C2CC2C)cc1 (stereo not drawn)	i	29	i	i	nt	nt	28
Cc1cc(C)cc(C(=O)NC(=S)Nc2ccc3c(c2)OCCO3)c1	i	i	i	i	i	i	nt
COc1cc(C(=O)NC(=S)Nc2ccc(Cc3ccncc3)cc2)cc(OC)c1OC	i	26	i	i	i	i	i
COc1ccc2[nH]c(C(=O)N/N=C/c3ccccc3OC)cc2c1	i	i	i	i	i	i	nt
COc1cccc(/C=c2\s/c(=C/C(=O)c3ccc(C)cc3)[nH]c2=O)c1OC	i	i	i	i	i	i	nt
Cc1cccc(N2CCN(C(=O)Cc3ccc(-n4c(=O)[nH]c5ccsc5c4=O)cc3)CC2)c1C	i	66.5	i	i	i	i	68.5	LYPLA2 ABPP=56.0
COc1ccc(NC(=O)C(C)N=C2NS(=O)(=O)c3ccccc32)cc1S(N)(=O)=O (stereo not drawn)	i	i	i	i	nt	nt	nt
Nc1nnc(SCC(=O)c2ccc([N+](=O)[O-])cc2)s1	i	29	i	i	i	i	i
COc1ccc(C(=O)NC(=S)Nc2cccnc2)cc1[N+](=O)[O-]	i	28	i	i	i	i	28
COCC(=O)N/N=C\c1ccccc1OC/C=C/c1ccccc1	i	50	i	i	i	i	42
COc1cccc(NC(=O)COC(=O)c2c(-c3ccccc3)noc2C)c1	i	28	i	i	i	i	i
CC1Cc2ccccc2N1C(=O)CN1CCC(n2nnc3cc(C(F)(F)F)ccc32)CC1 (stereo not drawn)	i	i	i	i	i	i	nt
Cc1ccc(NC2=C(Cl)C(=O)OC2OC(=O)c2ccc(C)cc2)cc1 (stereo not drawn)	i	30	i	i	i	i	38
CC1(C)Cc2nc3oc4c(NCCCN5CCOCC5)ncnc4c3cc2CO1	i	i	i	i	i	i	nt
O=C(Cn1c(=O)oc2ccccc21)NCC1COc2ccccc2O1 (stereo not drawn)	i	i	i	i	i	i	nt
COc1ccc(-c2noc3c2-c2nc(-c4ccc(C)cc4)sc2CC3)cc1	i	40	i	i	i	i	i
C[C@@H]1CN([C@@H](C)CO)C(=O)c2cccc(NC(=O)Nc3ccc4c(c3)OCO4)c2O[C@H]1CN(C)S(=O)(=O)c1cn(C)cn1	i	nt	nt	nt	nt	nt	nt
C[C@@H]1CN([C@@H](C)CO)C(=O)c2cccc(NC(=O)Nc3ccccc3)c2O[C@H]1CN(C)C(=O)Nc1cccc2ccccc12	i	nt	nt	nt	nt	nt	nt
COc1cccc(-c2cc(C(=O)N3CCN(S(=O)(=O)c4ccc(Br)cc4)CC3)[nH]n2)c1	i	i	i	i	i	i	nt
COc1cc(/C=N/NC(=O)c2ccccc2)ccc1O	i	i	i	i	i	i	nt
CCOCC(=O)Nc1nnc(Cc2ccc(OC)c(OC)c2)s1	i	i	i	i	i	i	nt
